Shown are actives, neighbours in structure and some others; about 6.2% of the full set was active somewhere.
Marburg entry inh = inhibitors of Marburg virus binding or cell entry. 300,000 compounds, 1.8% hits. Potency, µM (series often up to 37.8 µM), without a hit: top-dose activity change, negative = inhibition, actives largely listed as inhibitors. AID 540276. Marburg virus pseudotyped entry inhibition, cell reporter; calls by dose curve; tested in HEK293 cells; further: potency means the concentration at half of the fitted maximal effect
FMDV antiviral = foot and mouth disease virus antiviral activity; FMDV antiviral cell-based qHTS; Potency, µM (highest dose often 57.9 µM), for the others: at the top dose activity change, negative = inhibition, usual class: inhibitors; 410,000 compounds, 1.2% hits; calls by dose curve; tested in HEK293T cells; further: read-out not given here; potency means the concentration at half of the fitted maximal effect; nearly all actives have a fitted effect of over 45% in size
HCMV inh = human cytomegalovirus inhibition; AID 1259415; 410,000 compounds, 4.5% hits; activity change, negative = inhibition, % at 57.5 µM; HFF cells, HCMV-luciferase reporter, 72 h; active compounds read low; in the data active means activity change below about -60%; inconclusive means no clear call, values can overlap the other calls; inactive means above about -39%
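Cell-based, HFFs, 1000 cells/well, 16 h 37C; cpds in DMSO + HCMV-luc, MOI 1 PFU/cell; 72 h 37C; OneGlo luminescence after 5 min RT; norm. to buffer vs Salinomycin 10uM.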
Lassa entry inh = blocks Lassa virus binding to or entry into cells; Lassa virus pseudotype entry inhibition, cell reporter; Potency, µM (series often up to 37.9 µM), for the others: at the highest dose activity change, negative = inhibition, usual class: inhibitors; 300,000 compounds, 1.2% hits; AID 540256; calls by dose curve; tested in HEK293 cells; further: potency means the concentration at half of the fitted maximal effect; nearly all actives have a fitted effect of over 50% in size
* = called active by the depositor; [ ] = dose if it differs, or a comment. On the % scale 0 is the no-effect control and ±100 the full control effect.

CCN(CC)c1ccc(N=C2C(=O)Nc3ccccc32)cc1 was read as Marburg entry inh inconclusive, FMDV antiviral -22.3%, HCMV inh -96.1* and Lassa entry inh -25.6%.
Screening CN(C)S(=O)(=O)c1ccc(C(=O)Nc2nnc(SCC(=O)N3CCOCC3)s2)cc1 returned FMDV antiviral 15.9% and HCMV inh -27.0.
Screening Fc1ccc(-c2cn(-c3ccccc3)c3[n+]2CCS3)cc1 returned Marburg entry inh 2.1%[46.1 µM], FMDV antiviral -20.3%, HCMV inh -25.3 and Lassa entry inh -27.5%[46.1 µM].
For CCOC(=O)C1CCCN(CCC(=O)Nc2ccc(OC)cc2OC)C1 (configuration not stated) the results were FMDV antiviral -6.9%, HCMV inh 0.3 and Lassa entry inh 9.9%[46.1 µM].
For CN(Cc1ccccc1)C(=O)c1ccc2c(c1)N(Cc1ccccc1Cl)C(=O)c1ccccc1S2 the results were FMDV antiviral 17.0%, HCMV inh inconclusive and Lassa entry inh inconclusive.
Screening CCOC(=O)C1=C(C)NC(C)=C(C(=O)OCC)C1c1cccc([N+](=O)[O-])c1 returned FMDV antiviral inconclusive and HCMV inh 12.4.
Cc1cc(C)c(-c2cc([C@H](C)ON=C[C@@H](C)[C@H](OCc3ccccc3)C(C)C)on2)c(C)c1 was read as Marburg entry inh 6.0%[14.2 µM].
For COc1cccc(C2=Nn3c(nnc3-c3ccccc3O)SC2)c1 the results were Marburg entry inh -27.2%, FMDV antiviral 2.9%, HCMV inh 59.8 and Lassa entry inh -15.4%.
For CS(=O)(=O)N(Cc1ccccc1)c1ccccc1C(=O)Nc1ccccc1C(=O)NCc1ccco1 the results were Marburg entry inh 4.11µM*, FMDV antiviral -22.8%, HCMV inh -2.7 and Lassa entry inh -1.6%.
`C=CCn1c(COc2ccccc2F)nnc1SCC(=O)c1c[nH]c2ccccc12` gave Marburg entry inh 12.6µM*, FMDV antiviral -29.5%, HCMV inh -33.5 and Lassa entry inh inconclusive.
Screening C[C@H](c1ccccc1)N1C[C@@H](COCc2ccccc2)Oc2cc(N3CC[C@H](O)C3)ccc2S1(=O)=O returned FMDV antiviral 8.9% and HCMV inh -76.2*.
`O=C(CCS(=O)(=O)c1nc(-c2cccs2)cc(C(F)(F)F)n1)Nc1cc(Br)ccc1O` gave Marburg entry inh inconclusive, FMDV antiviral 14.1µM*, HCMV inh -99.6* and Lassa entry inh inconclusive.
For CCOc1ccc(NC(=O)C2CCN(S(=O)(=O)c3ccc4c(c3)CC(C)N4C(C)=O)CC2)cc1 (configuration not stated) the results were Marburg entry inh -15.3%[46.1 µM], FMDV antiviral inconclusive, HCMV inh inconclusive and Lassa entry inh -24.6%[46.1 µM].
Screening CCCCNC(=O)C1=C(N)C(C(=O)Nc2ccc(C)c(S(=O)(=O)N3CCCCC3)c2)SC1=Nc1ccc(C)cc1C (configuration not stated) returned Marburg entry inh 12.6µM*, FMDV antiviral -21.5%, HCMV inh -8.8 and Lassa entry inh -24.8%.
Screening c1ccc(-c2nnc(SCc3nc4ccccc4[nH]3)n2Cc2ccco2)cc1 returned Marburg entry inh -11.8%, FMDV antiviral -6.8%, HCMV inh -68.1* and Lassa entry inh 8.0%.
`COc1ccc(Oc2ncc3ncc(=O)n(C)c3n2)cc1` gave FMDV antiviral 23.5%.
Screening CC(C)Cc1nnc(NC(=O)CC(=O)Nc2ccccc2C(=O)O)s1 returned Marburg entry inh inconclusive, FMDV antiviral -15.8%, HCMV inh -33.8 and Lassa entry inh inconclusive.
`COc1ccccc1NS(=O)(=O)c1ccc(N/N=C/C=C/c2ccccc2[N+](=O)[O-])c([N+](=O)[O-])c1` gave Marburg entry inh -18.5%, FMDV antiviral 6.2%, HCMV inh -27.7 and Lassa entry inh 19.8%.
For CC(C)CCNC(=O)CSc1nc2ccccc2nc1Cc1ccccc1 the results were FMDV antiviral -7.9%, HCMV inh -2.2 and Lassa entry inh 13.2%[46.1 µM].
COc1ccccc1C(=O)N1CCOc2ccc(C(C)(O)CCn3cccn3)cc2C1 (configuration not stated) was read as FMDV antiviral -0.5%.
Screening Cc1ccc(C)c(CSc2c(C(C)C)cnc3c2c(=O)n(C)c(=O)n3C)c1 returned FMDV antiviral -23.1%, HCMV inh 2.6 and Lassa entry inh -11.1%[46.1 µM].
For CCOc1cc(/C=N/n2cnnc2)ccc1OCC(=O)Nc1ccccc1OC the results were Marburg entry inh -2.1%, FMDV antiviral -14.0%, HCMV inh -15.1 and Lassa entry inh -1.2%.
For CCOC(=O)C1(CCOc2ccccc2)CCN(Cc2cccc(-n3cccn3)c2)CC1 the results were Marburg entry inh inconclusive, FMDV antiviral inconclusive, HCMV inh -39.1 and Lassa entry inh inconclusive.
Screening COc1ccc2oc(-c3ccc(C)c(NC(=O)Cc4ccc(Cl)cc4)c3)nc2c1 returned Marburg entry inh -0.9%[46.1 µM], FMDV antiviral 29.0%, HCMV inh 44.0 and Lassa entry inh 14.0%[46.1 µM].
For C[C@]12CC[C@@H]3c4ccc(O)cc4C[C@@H](CCCCCCCCCS(=O)CCCC(F)(F)C(F)(F)F)[C@H]3[C@@H]1CC[C@@H]2O (some centres not stated) the results were Marburg entry inh inconclusive and Lassa entry inh 3.26µM*.
For Cc1ccccc1OCC(=O)NCC(c1ccc(Cl)cc1)N1CCOCC1 (configuration not stated) the results were Marburg entry inh -7.3%[46.1 µM], FMDV antiviral inconclusive, HCMV inh -38.5 and Lassa entry inh -0.5%[46.1 µM].
Screening COc1ccccc1Nc1nc(N)nc(CCl)n1 returned Marburg entry inh -5.2%[46.1 µM], FMDV antiviral -4.4%, HCMV inh inconclusive and Lassa entry inh inconclusive.
For COC1CC(C)C(OC)c2cc(O)cc(c2O)NC(=O)C(C)=CC=CC(C)C(OC(N)=O)C(C)=CC(C)C1OC (configuration not stated) the results were Marburg entry inh 3.55µM*, FMDV antiviral 126µM*, HCMV inh -99.2* and Lassa entry inh inconclusive.
Screening CC(Oc1ccc(F)cc1)C(=O)Nc1nc(-c2ccc(F)cc2)ns1 (configuration not stated) returned Marburg entry inh 8.5%[46.1 µM], FMDV antiviral -36.8%, HCMV inh -94.3* and Lassa entry inh 1.6%[46.1 µM].
For CCOC(=O)CSc1nc(Cc2ccccc2)nc2ccccc12 the results were Marburg entry inh 3.7%[46.1 µM], FMDV antiviral 0.0%, HCMV inh -66.3* and Lassa entry inh -1.5%[46.1 µM].
COc1cc(-c2cc(NC=O)c3ncc(-c4ccccc4)n3c2)cc(OC)c1OC was read as FMDV antiviral -27.9% and HCMV inh 194.1.
For COc1ccc(/C=C/c2cc(C(F)(F)F)[nH]c(=O)n2)cc1OC the results were Marburg entry inh 10.2%[46.1 µM], FMDV antiviral inconclusive, HCMV inh -94.5* and Lassa entry inh inconclusive.
COc1ccc(NCc2cc3cc4c(cc3n(CC(=O)Nc3ccc(C)cc3C)c2=O)OCO4)cc1 was read as FMDV antiviral 0.8%, HCMV inh 1.1 and Lassa entry inh 14.2%[46.1 µM].
For Cc1nc(N2CCCCC2)c2c(C)c(C(=O)Nc3ccc4c(c3)OCCO4)sc2n1 the results were FMDV antiviral 0.0% and HCMV inh -61.4*.

Screening data as filed in PubChem.
